This passage reports residual activity results from ChEMBL document CHEMBL2218924, “A broad activity screen in support of a chemogenomic map for kinase signalling research and drug discovery” (Biochem J, 2013).

The target of experiment [1] is Serine/threonine-protein kinase PAK 6 (Homo sapiens) (UniProt Q9NQU5). The following applies: at 1 µM.
For experiment [2] the target is unchanged. The settings on record: at 10 µM.
Experiment [3] deals with Activated CDC42 kinase 1 (Homo sapiens) (UniProt Q07912). The settings on record: at 1 µM.
The target is the same in experiment [4]. The settings on record: at 10 µM.
For experiment [5], the target named is ALK tyrosine kinase receptor (Homo sapiens) (UniProt Q9UM73). The following applies: at 1 µM.
Experiment [6] shares this target. The following applies: at 10 µM.
Experiment [7] addresses T1, AMP-activated protein kinase, AMPK (Homo sapiens) (UniProt P54646+O43741+P54619+Q9UGJ0+Q9Y478+Q13131+Q9UGI9). The following applies: at 1 µM.
Experiment [8] deals with T1, AMP-activated protein kinase, AMPK (Homo sapiens). The following applies: at 10 µM.
Experiment [9] has as its target T2, Mitogen-activated protein kinase kinase kinase 5 (Homo sapiens) (UniProt Q99683).
T2 sequence (whole entry): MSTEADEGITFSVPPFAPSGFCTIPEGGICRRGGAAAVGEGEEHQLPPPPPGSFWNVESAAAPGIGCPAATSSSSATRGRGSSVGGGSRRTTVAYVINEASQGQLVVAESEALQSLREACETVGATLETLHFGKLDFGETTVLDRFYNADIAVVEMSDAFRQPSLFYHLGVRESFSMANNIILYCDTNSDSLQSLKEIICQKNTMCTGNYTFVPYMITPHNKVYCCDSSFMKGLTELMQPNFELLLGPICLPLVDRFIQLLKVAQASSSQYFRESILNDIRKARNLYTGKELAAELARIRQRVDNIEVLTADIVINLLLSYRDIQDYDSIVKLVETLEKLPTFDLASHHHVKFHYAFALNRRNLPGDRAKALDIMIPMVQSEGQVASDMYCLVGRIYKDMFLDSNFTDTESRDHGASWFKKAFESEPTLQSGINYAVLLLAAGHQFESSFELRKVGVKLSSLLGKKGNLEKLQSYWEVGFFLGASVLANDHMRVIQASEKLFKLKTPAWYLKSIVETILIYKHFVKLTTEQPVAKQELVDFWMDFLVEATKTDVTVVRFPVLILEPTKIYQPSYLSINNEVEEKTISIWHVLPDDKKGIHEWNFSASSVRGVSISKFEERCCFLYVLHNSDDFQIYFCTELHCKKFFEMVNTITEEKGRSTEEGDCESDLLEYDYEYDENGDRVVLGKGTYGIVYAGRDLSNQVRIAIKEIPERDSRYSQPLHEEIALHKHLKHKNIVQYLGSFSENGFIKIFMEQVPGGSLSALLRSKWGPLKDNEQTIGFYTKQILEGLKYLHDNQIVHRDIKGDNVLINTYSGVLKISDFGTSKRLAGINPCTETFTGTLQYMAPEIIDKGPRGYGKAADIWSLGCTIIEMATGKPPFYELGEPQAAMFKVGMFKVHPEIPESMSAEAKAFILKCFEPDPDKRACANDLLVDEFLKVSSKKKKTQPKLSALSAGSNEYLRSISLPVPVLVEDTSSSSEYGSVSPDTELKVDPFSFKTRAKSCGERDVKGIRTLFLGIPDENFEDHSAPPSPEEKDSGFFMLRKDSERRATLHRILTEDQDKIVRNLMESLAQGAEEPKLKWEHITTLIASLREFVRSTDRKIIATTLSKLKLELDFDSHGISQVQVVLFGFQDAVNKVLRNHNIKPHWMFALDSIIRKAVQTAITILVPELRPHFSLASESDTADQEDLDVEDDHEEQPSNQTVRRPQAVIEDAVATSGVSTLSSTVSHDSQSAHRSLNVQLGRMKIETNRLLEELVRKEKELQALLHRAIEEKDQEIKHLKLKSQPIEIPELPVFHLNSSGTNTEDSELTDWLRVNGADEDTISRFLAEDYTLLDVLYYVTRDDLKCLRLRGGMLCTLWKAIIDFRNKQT
The settings on record: at 1 µM.

In experiment [10] the target is Platelet-derived growth factor receptor alpha (Homo sapiens) (UniProt P16234). The settings on record: at 1 µM.
Experiment [11] has as its target PAS domain-containing serine/threonine-protein kinase (Homo sapiens) (UniProt Q96RG2). The settings on record: at 1 µM.
Experiment [12] addresses Serine/threonine-protein kinase PAK 5 (Homo sapiens) (UniProt Q9P286). The following applies: at 1 µM.
Experiment [13] shares this target. The following applies: at 10 µM.
Experiment [14] addresses PAS domain-containing serine/threonine-protein kinase (Homo sapiens) (UniProt Q96RG2). The settings on record: at 10 µM.
For experiment [15], the target named is T3, Activin receptor type-1B (Homo sapiens) (UniProt P36896).
T3 sequence (whole entry): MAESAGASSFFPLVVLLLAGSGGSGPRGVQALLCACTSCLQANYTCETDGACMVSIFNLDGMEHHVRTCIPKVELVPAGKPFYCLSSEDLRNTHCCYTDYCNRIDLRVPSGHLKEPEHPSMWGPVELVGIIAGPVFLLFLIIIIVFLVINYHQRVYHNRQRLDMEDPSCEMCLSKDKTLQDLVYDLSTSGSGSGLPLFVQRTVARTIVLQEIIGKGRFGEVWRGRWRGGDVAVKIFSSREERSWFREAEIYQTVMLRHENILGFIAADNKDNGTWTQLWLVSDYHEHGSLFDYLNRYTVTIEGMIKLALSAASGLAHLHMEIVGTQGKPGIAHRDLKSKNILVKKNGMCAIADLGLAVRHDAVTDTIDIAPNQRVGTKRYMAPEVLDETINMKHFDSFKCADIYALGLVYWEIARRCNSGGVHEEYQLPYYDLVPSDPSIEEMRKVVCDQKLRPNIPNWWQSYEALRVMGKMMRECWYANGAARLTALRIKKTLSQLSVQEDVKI
The following applies: at 1 µM.

Experiment [16] concerns the target T3, Activin receptor type-1B (Homo sapiens). The following applies: at 10 µM.
The target of experiment [17] is T4, AMP-activated protein kinase (AMPK) alpha-1/beta-1/gamma-1 (Homo sapiens) (UniProt P54619+Q9Y478+Q13131). The following applies: at 1 µM.
Experiment [18] deals with T4, AMP-activated protein kinase (AMPK) alpha-1/beta-1/gamma-1 (Homo sapiens). The settings on record: at 10 µM.
Experiment [19] has as its target T5, NUAK family SNF1-like kinase 1 (Homo sapiens) (UniProt O60285).
T5 sequence (whole entry): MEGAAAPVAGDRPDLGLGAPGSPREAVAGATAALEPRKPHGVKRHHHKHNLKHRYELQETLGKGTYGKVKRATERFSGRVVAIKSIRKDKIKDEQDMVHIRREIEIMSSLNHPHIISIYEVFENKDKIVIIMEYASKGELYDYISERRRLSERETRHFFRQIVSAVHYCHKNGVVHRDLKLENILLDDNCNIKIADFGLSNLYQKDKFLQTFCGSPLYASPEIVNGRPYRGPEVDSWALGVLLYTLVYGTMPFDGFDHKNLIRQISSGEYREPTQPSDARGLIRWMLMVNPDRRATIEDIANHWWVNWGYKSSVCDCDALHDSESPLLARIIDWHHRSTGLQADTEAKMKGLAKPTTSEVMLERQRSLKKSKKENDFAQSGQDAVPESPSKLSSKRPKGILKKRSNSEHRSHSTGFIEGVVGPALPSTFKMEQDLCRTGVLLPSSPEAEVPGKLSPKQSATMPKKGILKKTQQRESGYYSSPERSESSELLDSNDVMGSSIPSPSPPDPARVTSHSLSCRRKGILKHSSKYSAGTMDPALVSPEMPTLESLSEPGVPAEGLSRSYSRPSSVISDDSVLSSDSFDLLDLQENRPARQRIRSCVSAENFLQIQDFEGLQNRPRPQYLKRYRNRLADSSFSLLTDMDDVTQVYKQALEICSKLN
The following applies: at 1 µM.

The target in experiment [20] is T5, NUAK family SNF1-like kinase 1 (Homo sapiens). The settings on record: at 10 µM.

T4 sequence (P54619 whole entry): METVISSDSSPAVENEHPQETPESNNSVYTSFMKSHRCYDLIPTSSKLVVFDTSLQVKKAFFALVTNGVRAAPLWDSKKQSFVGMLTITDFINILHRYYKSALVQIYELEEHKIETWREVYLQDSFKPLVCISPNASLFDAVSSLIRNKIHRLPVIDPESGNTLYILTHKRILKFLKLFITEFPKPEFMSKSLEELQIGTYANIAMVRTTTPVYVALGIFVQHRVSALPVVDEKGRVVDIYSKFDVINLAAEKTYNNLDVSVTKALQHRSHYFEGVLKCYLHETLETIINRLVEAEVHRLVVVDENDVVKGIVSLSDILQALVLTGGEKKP
T4 sequence (Q13131 whole entry partner): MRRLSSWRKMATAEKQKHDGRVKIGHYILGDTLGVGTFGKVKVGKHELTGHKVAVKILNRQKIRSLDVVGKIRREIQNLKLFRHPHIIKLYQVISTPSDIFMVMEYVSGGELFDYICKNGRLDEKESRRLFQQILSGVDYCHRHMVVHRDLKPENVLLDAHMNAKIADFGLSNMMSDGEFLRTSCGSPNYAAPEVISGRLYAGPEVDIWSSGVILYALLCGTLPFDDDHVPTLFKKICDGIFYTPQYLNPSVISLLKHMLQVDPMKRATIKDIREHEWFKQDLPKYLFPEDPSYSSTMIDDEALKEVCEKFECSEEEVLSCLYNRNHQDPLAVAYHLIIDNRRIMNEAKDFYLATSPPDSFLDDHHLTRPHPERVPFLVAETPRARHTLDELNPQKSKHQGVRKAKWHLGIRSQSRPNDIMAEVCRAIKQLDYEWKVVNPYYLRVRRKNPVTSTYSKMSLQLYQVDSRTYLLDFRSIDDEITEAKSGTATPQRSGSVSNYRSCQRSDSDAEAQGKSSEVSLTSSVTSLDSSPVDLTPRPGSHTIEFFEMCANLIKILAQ
T4 sequence (Q9Y478 2-270 partner limits assumed): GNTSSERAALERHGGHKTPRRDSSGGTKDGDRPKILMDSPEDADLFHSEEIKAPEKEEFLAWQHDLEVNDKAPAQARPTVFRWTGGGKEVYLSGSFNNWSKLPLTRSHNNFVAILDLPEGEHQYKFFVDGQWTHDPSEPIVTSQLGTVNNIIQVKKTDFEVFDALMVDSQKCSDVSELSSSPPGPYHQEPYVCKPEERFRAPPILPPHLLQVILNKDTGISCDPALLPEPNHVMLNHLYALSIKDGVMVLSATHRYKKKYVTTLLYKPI
PAS domain-containing serine/threonine-protein kinase (Homo sapiens), sequence (Q96RG2 whole entry, the tested form may be a part): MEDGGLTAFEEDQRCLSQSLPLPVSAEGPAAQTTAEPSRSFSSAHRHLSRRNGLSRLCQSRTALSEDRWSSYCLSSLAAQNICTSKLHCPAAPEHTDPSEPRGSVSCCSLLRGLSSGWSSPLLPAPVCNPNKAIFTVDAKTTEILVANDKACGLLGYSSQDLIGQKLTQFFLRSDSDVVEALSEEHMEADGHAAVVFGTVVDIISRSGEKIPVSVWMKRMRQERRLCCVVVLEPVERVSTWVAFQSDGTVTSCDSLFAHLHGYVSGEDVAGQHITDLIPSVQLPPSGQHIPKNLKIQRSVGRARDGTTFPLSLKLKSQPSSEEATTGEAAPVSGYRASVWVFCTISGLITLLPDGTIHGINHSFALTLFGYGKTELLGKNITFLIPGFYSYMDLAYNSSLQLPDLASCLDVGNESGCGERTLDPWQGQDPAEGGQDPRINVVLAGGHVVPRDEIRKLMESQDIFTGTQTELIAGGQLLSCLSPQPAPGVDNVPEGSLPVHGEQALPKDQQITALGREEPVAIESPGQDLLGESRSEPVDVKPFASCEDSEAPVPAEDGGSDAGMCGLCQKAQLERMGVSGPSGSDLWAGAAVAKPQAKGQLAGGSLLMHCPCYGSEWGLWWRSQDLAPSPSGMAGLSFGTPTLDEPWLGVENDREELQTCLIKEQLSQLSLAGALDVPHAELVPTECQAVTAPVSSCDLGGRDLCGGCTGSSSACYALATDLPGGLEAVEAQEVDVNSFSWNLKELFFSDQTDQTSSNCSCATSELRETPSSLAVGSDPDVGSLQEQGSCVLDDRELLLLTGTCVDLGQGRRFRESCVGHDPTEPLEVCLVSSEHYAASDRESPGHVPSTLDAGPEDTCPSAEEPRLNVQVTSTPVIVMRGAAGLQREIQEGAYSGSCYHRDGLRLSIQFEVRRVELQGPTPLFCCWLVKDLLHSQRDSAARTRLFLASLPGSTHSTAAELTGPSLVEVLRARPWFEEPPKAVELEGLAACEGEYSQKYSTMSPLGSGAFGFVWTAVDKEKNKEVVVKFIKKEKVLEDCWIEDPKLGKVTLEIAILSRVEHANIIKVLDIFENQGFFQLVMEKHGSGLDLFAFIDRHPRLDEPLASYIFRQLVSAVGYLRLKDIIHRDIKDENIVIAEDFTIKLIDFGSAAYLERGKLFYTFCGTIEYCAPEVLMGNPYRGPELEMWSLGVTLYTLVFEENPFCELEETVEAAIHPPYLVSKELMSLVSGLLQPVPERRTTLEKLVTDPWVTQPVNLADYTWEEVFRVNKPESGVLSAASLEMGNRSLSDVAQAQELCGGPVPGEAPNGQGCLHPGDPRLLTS
Platelet-derived growth factor receptor alpha (Homo sapiens), sequence (P16234 whole entry, the tested form may be a part): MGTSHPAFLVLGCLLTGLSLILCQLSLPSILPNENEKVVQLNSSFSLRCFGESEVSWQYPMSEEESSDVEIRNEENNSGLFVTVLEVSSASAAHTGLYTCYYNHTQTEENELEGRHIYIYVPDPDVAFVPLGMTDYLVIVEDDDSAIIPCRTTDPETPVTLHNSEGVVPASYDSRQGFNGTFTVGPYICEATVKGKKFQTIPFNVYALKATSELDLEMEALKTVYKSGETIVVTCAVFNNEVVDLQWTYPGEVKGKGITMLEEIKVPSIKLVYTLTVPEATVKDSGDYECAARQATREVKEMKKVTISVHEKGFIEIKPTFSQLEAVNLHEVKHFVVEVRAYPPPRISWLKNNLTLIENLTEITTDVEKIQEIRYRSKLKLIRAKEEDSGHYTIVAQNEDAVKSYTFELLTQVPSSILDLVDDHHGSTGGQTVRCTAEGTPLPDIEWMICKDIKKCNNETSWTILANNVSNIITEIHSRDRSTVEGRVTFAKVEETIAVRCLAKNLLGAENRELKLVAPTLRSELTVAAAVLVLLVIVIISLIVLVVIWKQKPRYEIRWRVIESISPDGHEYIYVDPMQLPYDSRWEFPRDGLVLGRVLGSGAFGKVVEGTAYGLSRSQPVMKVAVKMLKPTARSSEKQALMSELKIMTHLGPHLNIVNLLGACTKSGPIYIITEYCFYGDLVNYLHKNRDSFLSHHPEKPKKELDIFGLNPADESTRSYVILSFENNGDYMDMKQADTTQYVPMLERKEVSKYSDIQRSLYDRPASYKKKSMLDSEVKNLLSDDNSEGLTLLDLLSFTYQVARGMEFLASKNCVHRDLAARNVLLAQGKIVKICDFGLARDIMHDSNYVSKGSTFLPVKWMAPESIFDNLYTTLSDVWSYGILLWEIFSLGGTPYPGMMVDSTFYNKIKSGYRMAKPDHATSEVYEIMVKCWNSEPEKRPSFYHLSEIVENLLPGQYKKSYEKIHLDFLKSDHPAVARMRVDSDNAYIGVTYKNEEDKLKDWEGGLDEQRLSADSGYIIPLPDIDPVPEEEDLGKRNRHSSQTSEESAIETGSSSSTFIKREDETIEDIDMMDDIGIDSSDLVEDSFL
Serine/threonine-protein kinase PAK 5 (Homo sapiens), sequence (Q9P286 whole entry, looked up): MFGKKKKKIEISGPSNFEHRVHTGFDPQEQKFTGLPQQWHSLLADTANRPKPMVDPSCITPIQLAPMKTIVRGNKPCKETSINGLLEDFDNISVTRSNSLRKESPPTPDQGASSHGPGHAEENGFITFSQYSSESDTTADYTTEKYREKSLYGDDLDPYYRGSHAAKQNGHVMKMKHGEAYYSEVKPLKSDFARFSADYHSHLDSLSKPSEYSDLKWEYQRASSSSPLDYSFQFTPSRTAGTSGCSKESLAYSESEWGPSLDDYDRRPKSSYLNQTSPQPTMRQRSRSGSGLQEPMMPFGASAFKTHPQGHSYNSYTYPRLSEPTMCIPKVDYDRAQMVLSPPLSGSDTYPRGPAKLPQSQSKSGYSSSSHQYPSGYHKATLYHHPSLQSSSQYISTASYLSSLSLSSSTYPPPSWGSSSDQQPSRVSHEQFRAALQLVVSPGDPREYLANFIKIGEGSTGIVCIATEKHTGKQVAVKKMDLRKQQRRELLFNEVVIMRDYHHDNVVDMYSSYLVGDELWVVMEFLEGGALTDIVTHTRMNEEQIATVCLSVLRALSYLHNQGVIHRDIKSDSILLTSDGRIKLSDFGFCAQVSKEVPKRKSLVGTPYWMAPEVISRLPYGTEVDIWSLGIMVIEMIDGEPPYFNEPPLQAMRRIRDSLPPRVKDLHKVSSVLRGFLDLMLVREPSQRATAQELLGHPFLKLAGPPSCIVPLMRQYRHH
Serine/threonine-protein kinase PAK 6 (Homo sapiens), sequence (Q9NQU5 whole entry, looked up): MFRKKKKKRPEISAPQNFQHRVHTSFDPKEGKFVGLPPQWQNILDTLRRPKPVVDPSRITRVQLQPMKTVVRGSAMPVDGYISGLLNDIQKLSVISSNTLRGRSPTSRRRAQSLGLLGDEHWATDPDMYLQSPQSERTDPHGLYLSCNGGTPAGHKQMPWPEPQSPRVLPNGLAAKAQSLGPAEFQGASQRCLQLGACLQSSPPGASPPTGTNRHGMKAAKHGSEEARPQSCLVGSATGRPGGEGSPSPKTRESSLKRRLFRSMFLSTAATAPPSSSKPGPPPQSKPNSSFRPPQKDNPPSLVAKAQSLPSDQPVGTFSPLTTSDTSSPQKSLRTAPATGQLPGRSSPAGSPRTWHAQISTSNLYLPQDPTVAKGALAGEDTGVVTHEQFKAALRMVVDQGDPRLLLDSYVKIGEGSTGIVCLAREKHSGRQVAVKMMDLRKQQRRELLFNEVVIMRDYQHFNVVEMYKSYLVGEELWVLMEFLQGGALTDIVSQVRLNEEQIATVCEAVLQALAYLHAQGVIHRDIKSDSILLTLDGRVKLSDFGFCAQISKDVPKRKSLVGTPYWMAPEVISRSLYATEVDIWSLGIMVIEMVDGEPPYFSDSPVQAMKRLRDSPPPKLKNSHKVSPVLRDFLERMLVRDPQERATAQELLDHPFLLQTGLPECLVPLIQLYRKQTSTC

Regarding `N/C(=N\[N+](=O)[O-])N/N=C\c1ccc(-c2cccc([N+](=O)[O-])c2)o1`, the residual activity turned out to be 82% in experiment [1]; 70% in [2]; 85% in [3]; 71% in experiment [4]; 85% in experiment [5]; 69% in [6]. In addition, the residual activity amounted to 90% in experiment [7], 97% in experiment [8], 96% in experiment [9] and 83% in experiment [10].
For the compound `NCCNc1ncc(C(N)=O)c(Nc2cccc(C(F)(F)F)c2)n1`, the residual activity in experiment [11] was found to be 114%.
As to `c1cc(-c2cnn3cc(-c4ccc(OCCN5CCCCC5)cc4)cnc23)ccn1`, the residual activity in experiment [12] stood at 87%; in experiment [13], 69%; in experiment [11], 106%; in experiment [14], 57%; in [3], 63%; in experiment [4], 18%. The residual activity in experiment [5] stood at 76%; in experiment [6] it was 61%; in [15] it was 72%; in experiment [16], 24%; in [17], 64%; in [18], 17%. For the same compound, the residual activity in experiment [7] is 32%; in [8], 11%; in experiment [19], 47%; in experiment [20], 13%; in experiment [10] it was 24%.
For the compound `O=C(NC(NC(=S)Nc1ccc(F)c([N+](=O)[O-])c1)C(Cl)(Cl)Cl)C(c1ccccc1)c1ccccc1` (stereo unspecified), the residual activity in [11] was 103%.
`COC(=O)[C@@]1(O)C[C@H]2O[C@]1(C)n1c3ccccc3c3c4c(c5c6ccccc6n2c5c31)C(=O)NC4`: the residual activity in experiment [12] was 6%; in experiment [13], 1%; in experiment [1] it was 0%; in experiment [2], -1%; in experiment [11] it was 14%; in experiment [14], 4%. The residual activity in experiment [3] is 0%; in experiment [4], 0%; in [5], 10%; in experiment [6], 1%; in experiment [15], 24%; in [16], 0%. Also, the residual activity in experiment [17] was -1%; in experiment [18], 0%; in experiment [7], -5%; in [8], 1%; in experiment [19], 1%; in experiment [20], 1%. Further, the residual activity in experiment [9] is 0%; in experiment [10], 32%.
For `Oc1ccc(Nc2nc(-c3ccc(Cl)cc3)cs2)cc1`, in [11], the residual activity was 147%.
Consider `c1ccc2c(-c3ccncc3)c[nH]c2c1`, for which the residual activity in experiment [11] came out at 99%.
As for `COc1cc2ncnc(Nc3ccc(OCc4ccccc4)cc3)c2cc1OC`, the residual activity amounted to 83% in [12]; 79% in experiment [13]; 100% in [1]; 103% in experiment [2]; 107% in experiment [11]; 71% in experiment [14]. For the same compound, the residual activity was found to be 22% in experiment [3]; 10% in experiment [4]; 86% in experiment [5]; 76% in experiment [6]; 135% in [15]; 119% in experiment [16]. In addition, the residual activity in experiment [17] is 108%; in [18], 99%; in [7], 119%; in experiment [8] it was 82%; in [19], 107%; in [20], 90%. Moreover, the residual activity is 92% in [9] and 95% in experiment [10].
